Screens deposited in PubChem BioAssay by several laboratories.
Measles CPE: protection of cells from measles virus. Measles virus-infected cells, CPE protection, absorbance. 140,000 compounds, 1.5% hits. protection (pct of control), % at 4 µM; in the data active = protection mostly above about 24%, no sharp cut-off; inactive = mostly below about 26%
CYP2C19 activ: cytochrome P450 2C19 (human) activation. recombinant CYP2C19, luciferin-H EGE luminescence; stronger effect = higher value; 0 = fully inhibited enzyme, 1 = untreated enzyme. activation factor at 5 µM. 96,000 tested, under 10 active. AID 1025;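 active = activation factor of at least 2 at 5 µM in the primary screen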;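 note: 0 = wells with 2.5 mM tranylcypromine and 1 = vehicle-only wells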
CYP2C9 inh: human CYP2C9 inhibition; CYP2C9 Supersomes, luciferin-H conversion, luminescence; AID 777; 96,000 compounds, 20% hits; inhibition, % at 5 µM; P11712;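 active = blocking of liver enzyme CYP2C9 beyond about 50% at 5 µM, limit read from the data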
Target sequence (P11712 whole entry, looked up): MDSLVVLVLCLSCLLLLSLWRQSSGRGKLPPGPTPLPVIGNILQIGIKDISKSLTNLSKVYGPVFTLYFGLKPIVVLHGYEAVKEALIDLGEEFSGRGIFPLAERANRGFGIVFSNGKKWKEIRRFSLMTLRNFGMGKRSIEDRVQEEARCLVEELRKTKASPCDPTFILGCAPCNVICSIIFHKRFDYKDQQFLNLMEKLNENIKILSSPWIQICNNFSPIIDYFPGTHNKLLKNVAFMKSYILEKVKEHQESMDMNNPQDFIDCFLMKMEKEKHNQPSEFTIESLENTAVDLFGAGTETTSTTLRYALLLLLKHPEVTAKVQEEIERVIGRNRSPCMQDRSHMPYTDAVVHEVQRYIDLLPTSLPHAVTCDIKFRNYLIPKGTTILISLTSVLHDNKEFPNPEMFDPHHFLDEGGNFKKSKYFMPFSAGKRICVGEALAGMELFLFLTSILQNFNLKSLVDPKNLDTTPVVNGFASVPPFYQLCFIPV
CYP2C19 inh: blocks human cytochrome P450 2C19; P33261; CYP2C19 Supersomes, luciferin-H EGE luminescence, 30 min; inhibition, % at 5 µM; 96,000 compounds, 21% hits;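 active = CYP2C19 inhibition above a set limit at 5 µM in the primary screen, cut at about 50% in these data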;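 note: plate controls were negative control wells for no effect and 2.5 mM tranylcypromine positive control for full effect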
CYP2C9 act: activators of human CYP2C9. recombinant CYP2C9, luciferin-H conversion, luminescence; stronger effect = higher value; factor 1 = untreated enzyme, 0 = blocked. activation factor at 5 µM. P11712. 96,000 compounds, 1.4% hits;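 active = activation factor of 2 or more for CYP2C9 at a 5 µM dose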;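 note: 0 = sulfaphenazole-blocked wells and 1 = vehicle-only wells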
An asterisk follows results filed as active; · = not tested or not shown. An excerpt weighted towards active compounds, which were near 22% of everything screened.

SMILES | Measles CPE | CYP2C19 activ | CYP2C9 inh | CYP2C19 inh | CYP2C9 act
COc1ccc(OC)c(C2=NOC(C(=O)NCc3ccco3)C2)c1 (stereo unspecified) | 7 | 0.8 | -213 | 18 | 3.1*
CNc1nc(OCCNC(=O)Nc2ccccc2)nc(N2CCOCC2)n1 | 9 | 0.7 | 65* | 34 | 0.3
O=C(Nc1nc(-c2ccco2)c(-c2ccco2)s1)C1CC(=O)N(c2ccc3c(c2)OCCO3)C1 (stereo unspecified) | 14 | 0.3 | 94* | 71* | 0.1
O=C(CSCc1cnn(-c2ccccc2)c1-n1cccc1)NCc1ccc2c(c1)OCO2 | 14 | · | · | · | ·
CS(=O)(=O)c1ccc2nc(NC(=O)CCC(=O)c3cccs3)sc2c1 | 3 | 1 | 25 | -2 | 0.7
CCOc1ccc(-n2c(=S)sc3c(=O)[nH]c(SCC(=O)NC(C)CC)nc32)cc1 (stereo unspecified) | 5 | 0.9 | 78* | 11 | 0.2
CCn1nc(NC(=O)c2ccccn2)c2cc3cc(C)ccc3nc21 | 10 | 0.9 | 20 | 14 | 0.8
COC(C(=O)Nc1ccccc1F)c1ccccc1 (stereo unspecified) | 7 | 0.3 | -13 | 66* | 1.1
Fc1ccc(C2CC(c3cccs3)=NN2C(=S)Nc2ccccc2)cc1 (stereo unspecified) | 14 | · | · | · | ·
CCc1ccc2[nH]c(=O)c(C(c3nnnn3CCOC)N3CCN(c4ccccc4F)CC3)cc2c1 (stereo unspecified) | 16 | 0.5 | 17 | 54* | 0.8
CCC(C)NC(=O)CS(=O)Cc1nc(-c2ccccc2C)oc1C (stereo unspecified) | 13 | 0.9 | 8 | 8 | 0.9
O=C1CSc2ccccc2N1Cc1ccc(F)cc1 | 21 | 0.3 | 70* | 69* | 0.3
CCOC(=O)c1cc(C(=O)OCC)c2cc(Br)ccc2n1 | 9 | 0.5 | 64* | 47 | 0.4
N#Cc1c(-c2cccc(F)c2)cc(-c2ccccc2)nc1Br | 5 | 1.1 | -4 | -14 | 1
COc1ccc(N2C(=O)CSC2c2cccc(OC)c2OC)cc1 (stereo unspecified) | 13 | · | · | · | ·
CC(C)CCC(CCN1CCOCC1)c1ccc2c(c1)OCO2 (stereo unspecified) | 2 | 0 | 51* | 95* | 0.5
O=C(Cc1csc(Nc2nc(=S)[nH]c3ccccc23)n1)NCc1ccc(Cl)cc1 | 6 | 0.4 | 83* | 56* | 0.2
OCCSc1nc2ccccc2n1CCOc1ccccc1 | 2 | 0.1 | 78* | 91* | 0.2
CCOC(=O)c1cnc(SCC(=O)NCc2cccs2)nc1N | 9 | 0.2 | 93* | 80* | 0.1
CC1=NNC(=O)C1CCC(=O)N/N=C(/C)c1ccc([N+](=O)[O-])cc1 (stereo unspecified) | 5 | · | · | · | ·
CCOc1cc(C(=O)Nc2cc(C)ccc2C)ccc1OCC(=O)N1CCCCC1 | 9 | · | · | · | ·
CCOC(=O)C(=O)/C(=C\N(C)C)c1onc(-c2ccccc2Cl)c1C(=O)OC | 22 | 0.6 | 67* | 44 | 0.3
FC(F)(F)c1nc(-c2cccs2)ncc1-c1nnnn1-c1ccc(Cl)cc1 | 4 | 1 | 52* | -3 | 0.5
CCOC(=O)c1cc2sccc2n1CC(=O)OC | 29 | 0.5 | 23 | 49 | 0.8
CCOC(=O)c1c(-c2ccc(OCC)cc2)csc1NC(=O)CCN1C(=O)c2ccccc2C1=O | 16 | · | · | · | ·
SMILES | Measles CPE | CYP2C19 activ | CYP2C9 inh | CYP2C19 inh | CYP2C9 act
COc1cccc(CN2CC(O)=C(c3nc(-c4ccc(Cl)cc4)cs3)C2=N)c1 | 4 | 0.9 | 23 | 15 | 0.8
CN1C(=O)C(O)(CC(=O)/C=C/C=C/c2ccccc2)c2ccccc21 (stereo unspecified) | 15 | · | · | · | ·
Cc1cccnc1NC(=O)C1CCN(S(=O)(=O)c2cccs2)CC1 | 7 | 1.1 | 11 | -6 | 0.9
CCC(C)(C)NC(=O)c1ccc(S(=O)(=O)N(C)c2ccccc2OC)cc1 | 8 | 0.8 | 65* | 15 | 0.4
CCOC(=O)c1cccc(NC(=O)CSc2nnc(-c3ccoc3C)n2CCOC)c1 | 2 | 0.2 | 89* | 83* | 0.1
CO/N=C(/CS(=O)Cc1ccc(Cl)cc1)c1ccc(Cl)cc1 (stereo unspecified) | 2 | 0 | 56* | 96* | 0.4
Cc1cc(C(=O)OCC(=O)N2c3ccccc3CC2C)c(C)o1 (stereo unspecified) | 12 | 0.3 | 48 | 75* | 0.5
CCc1nnc(NC(=O)CSc2nnc(CNc3cccc(C)c3)n2-c2ccccc2)s1 | 6 | 0.5 | 77* | 51* | 0.2
COc1ccc(C2Nc3ccccc3C(=O)N2Cc2ccccc2)cc1CSc1ccccn1 (stereo unspecified) | 12 | 0.9 | 23 | 7 | 0.8
CC(Oc1ccc(Cl)cc1Cl)C(=O)NCCN1CCOCC1 (stereo unspecified) | 23 | 0.6 | -19 | 42 | 1.2
CCS(=O)(=O)CCSc1nc2ccccc2o1 | 1 | 1 | 15 | 4 | 0.8
Cc1ccc(S(=O)(=O)N/N=C/c2cnn(C)c2C)cc1 | 4 | 0.7 | 37 | 32 | 0.6
O=C(NCCc1ccccc1)C1CCCN(S(=O)(=O)c2cccnc2)C1 (stereo unspecified) | 5 | 0.9 | 16 | 12 | 0.8
Cc1ccc(SCc2noc(C(=O)NCC3CCCO3)c2C(=O)O)cc1C (stereo unspecified) | 11 | 0.8 | 46 | 16 | 0.5
O=C(NCc1ccc(Cl)cc1)C1CCN(S(=O)(=O)c2cc([N+](=O)[O-])ccc2Cl)CC1 | 7 | · | · | · | ·
Cc1c(C(=O)O)c2cc(O)ccc2n1-c1ccccc1 | 16 | 0.7 | 36 | 34 | 0.6
COc1ccc(-n2c(=O)c3ccccc3n(Cc3ccc(F)cc3)c2=O)cc1OC | 7 | 0.9 | -6 | 8 | 1.1
CCOc1ccc(S(=O)(=O)NCCC(=O)OCN2C(=O)c3ccccc3C2=O)cc1 | 10 | 0.3 | 42 | 70* | 0.6
O=C(Nc1ccccc1N1CCCC1)c1ccc2c(c1)OCO2 | 1 | 0.3 | 53* | 71* | 0.5
COC(=O)c1c(NC(=O)Cn2cc([N+](=O)[O-])cn2)sc2c1CCC2 | 7 | 0.9 | -4 | 7 | 1
COc1ccc(CCNC(=O)CSc2nnnn2-c2ccccc2)cc1 | 8 | 0.2 | 78* | 76* | 0.2
Cc1ccc(N(C(=O)Cn2nnc3ccccc32)C(C(=O)NCc2ccco2)c2cccnc2)cc1 (stereo unspecified) | 6 | 0.3 | 6 | 65* | 0.9
COc1ccc(S(=O)(=O)NCC(c2cccnc2)N2CCN(c3ccccc3)CC2)cc1C (stereo unspecified) | 21 | 0.3 | 86* | 73* | 0.1
Cc1ccn(CCSCC(=O)O)n1 | 5 | 1 | -10 | -2 | 1.1
Cc1cccc(N2CCN(CC(=O)Nc3nccs3)CC2)c1C | 4 | 0.2 | 62* | 82* | 0.4
SMILES | Measles CPE | CYP2C19 activ | CYP2C9 inh | CYP2C19 inh | CYP2C9 act
Cc1cccc(C)c1NC(=O)C1(N2C(=O)CC2c2ccccc2)CCCCC1 (stereo unspecified) | 3 | · | · | · | ·
CCCC1=C(C(=O)OCC)C(c2c(C)nn(-c3ccccc3)c2Cl)C(C#N)=C(N)O1 (stereo unspecified) | 1 | 0.5 | 55* | 50* | 0.5
O=C(O)Cn1c(SCCOc2ccccc2F)nc2ccccc21 | 4 | 0.9 | 70* | 8 | 0.3
Cc1nc(C(=O)Nc2cc(Cl)ccc2Cl)nn1-c1cc(OC(C)C)c(Cl)cc1Cl | 18 | 0.8 | 87* | 20 | 0.1
CCCCN1C(=O)C2ON(c3ccccc3C)C(c3ccco3)C2C1=O (stereo unspecified) | 4 | 0.2 | 96* | 77* | 0
CN1CCN(c2oc(-c3ccco3)nc2S(=O)(=O)c2ccccc2)CC1 | 24 | 1 | 29 | 4 | 0.7
